# SRC3 TRFRET art = TR-FRET detection interference compounds, artefact control for PPARgamma SRC-3 recruitment agonists, biochemical, TR-FRET ratio. TR-FRET artefact counter-screen, PPARgamma/SRC-3 format; hits give high values. TR-FRET ratio at 8 µM. 99,000 compounds, 0.39% hits. AID 1048, 2008
# PPARg SRC-2 ag = agonists of PPARg-SRC-2 recruitment, primary screen, biochemical, HTS; Peroxisome proliferator-activated receptor gamma (Homo sapiens), P37231; PPARgamma LBD-SRC-2 recruitment; activation, % at 8 µM; 200,000 compounds, 0.34% hits; in the data active = activation above about 22%
# Target sequence (P37231 whole entry, looked up, the tested form may be a part): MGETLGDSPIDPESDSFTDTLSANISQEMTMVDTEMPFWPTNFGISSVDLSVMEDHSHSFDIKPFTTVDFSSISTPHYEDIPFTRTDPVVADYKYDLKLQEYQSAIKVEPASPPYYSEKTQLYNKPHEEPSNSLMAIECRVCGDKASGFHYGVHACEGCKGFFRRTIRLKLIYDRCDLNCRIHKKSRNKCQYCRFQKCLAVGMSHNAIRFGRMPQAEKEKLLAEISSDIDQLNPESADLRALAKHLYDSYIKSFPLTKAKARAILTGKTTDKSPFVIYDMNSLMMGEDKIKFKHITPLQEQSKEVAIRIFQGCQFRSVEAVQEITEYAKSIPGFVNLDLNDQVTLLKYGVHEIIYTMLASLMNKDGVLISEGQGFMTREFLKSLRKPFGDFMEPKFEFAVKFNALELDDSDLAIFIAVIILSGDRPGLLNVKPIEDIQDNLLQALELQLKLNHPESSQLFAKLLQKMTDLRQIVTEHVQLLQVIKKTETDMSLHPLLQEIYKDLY
# PPARg SRC1 recr = PPARgamma agonists recruiting SRC-1 coactivator, primary screen, biochemical; Peroxisome proliferator-activated receptor gamma (Homo sapiens), P37231; PPARgamma-SRC-1 coactivator recruitment biochemical assay; activation, % at 8 µM; 200,000 compounds, 0.41% hits; AID 631, 2007; in the data active = activation above about 19%
# SRC1 TRFRET art = TR-FRET detection interference compounds, primary screen, artefact control for PPARgamma SRC-1 recruitment agonists, biochemical, TR-FRET emission ratio; TR-FRET detection artefact counter-screen; hits give high values; TR-FRET ratio at 8 µM; 99,000 compounds, 0.34% hits; in the data active = TR-FRET ratio above about 2300
# TR-FRET SRC-2 ct = TR-FRET signal artefacts, primary screen, artefact control for PPARgamma SRC-2 agonist project, biochemical; 200,000 compounds, 0.4% hits; TR-FRET ratio at 8 µM; TR-FRET artefact counter-screen; hits give high values
# PPARg SRC-3 ag = PPARgamma agonists recruiting SRC-3 coactivator, primary screen, biochemical. 200,000 compounds, 0.26% hits. biochemical PPARgamma/SRC-3 coactivator recruitment assay. Peroxisome proliferator-activated receptor gamma (Homo sapiens), P37231. activation, % at 8 µM; in the data active = activation above about 23%
# Numbers stand for hits; - = inactive; . = no result given. In the library only some 0.9% were active in any assay of this set; here they are far more common. Cut-off read from the data, not from the text of the source, unless noted: active = TR-FRET ratio above about 2000; inactive = the rest.
SMILES,SRC3 TRFRET art,PPARg SRC-2 ag,PPARg SRC1 recr,SRC1 TRFRET art,TR-FRET SRC-2 ct,PPARg SRC-3 ag
N#Cc1c(-c2ccco2)nc(SCC(=O)Nc2cccc(Cl)c2)[nH]c1=O,.,-,-,.,2164,-
O=C(COc1ccc2ccccc2c1)Nc1ccc(S(=O)(=O)N2CCCCCC2)cc1,.,-,-,.,2073,-
NC(=O)c1cccc2c(=O)oc3ccccc3c12,.,-,-,.,-,-
Cc1cc(=O)[nH]c2c1c(C)nn2C1CCCC1,.,73,-,.,4512,-
CNC(=S)Nc1cccc(S(=O)(=O)NC2=NCCC2)c1,-,-,-,-,-,-
Cc1ccc(CNC(=O)Cn2cccc2C(=O)c2ccccc2C)cc1,-,-,-,-,-,-
COc1ccc(-c2oc3ncn4nc(COc5ccccc5)nc4c3c2-c2ccc(OC)cc2)cc1,.,-,-,.,-,-
CCCn1c(NC(=O)c2ccc(Br)cc2)nc2ccccc21,.,-,34.2,.,-,-
CCN(CC)C(=O)c1cn(-c2ccccc2)nc1-c1ccc2c(c1)OCCO2,-,-,-,-,1980,-
O=C(CSc1nc2ccccc2c(=O)n1-c1ccc(F)c(Cl)c1)Nc1cccc(S(=O)(=O)N2CCOCC2)c1,-,-,-,-,-,-
CCOc1ccc(-n2c3nc4ccccc4nc3c3c(=O)n(Cc4ccco4)cnc32)cc1,.,-,45,.,-,84
CCCCC(CC)c1nnc(NC(=O)c2cccs2)s1 (stereo not drawn),-,22,-,-,-,-
CCOCCn1c(=NC(=O)c2cc(Cl)sc2Cl)sc2cc(S(N)(=O)=O)ccc21,4758,-,-,-,-,30
O=C(CSc1nc2cccnc2n1Cc1ccccc1)NCc1ccco1,.,-,34,.,-,-
O=[N+]([O-])c1ccc(N2CCN(CCO)CC2)cc1Sc1nc2ccccc2[nH]1,.,-,-,.,-,-
COc1cccc(C2C(C(=O)c3ccc(C)o3)=C(O)C(=O)N2CCCN(C)C)c1 (stereo not drawn),.,-,-,.,-,-
Cc1ccc(OCCn2cc(C(=S)N3CCCC3)c3ccccc32)cc1C,.,-,-,.,2180,-
CCOC(=O)c1ccc2c(c1)n(CC)c(C)[n+]2CC,-,-,-,-,-,-
CCOC(=O)N1CCN(C(=O)CCCCn2c(=S)[nH]c3ccsc3c2=O)CC1,-,-,-,-,-,-
Cn1c(=O)c2c(ncn2CCNC2=NCCCCC2)n(C)c1=O,-,37.7,-,-,-,-
Cc1cc(C)c(S(=O)(=O)Nc2c(C)[nH]c(=O)[nH]c2=O)c(C)c1,.,-,-,.,-,-
Cn1nc(-c2ccccc2)c(C(=O)Nc2ccc(C(F)(F)F)cc2)c1Cl,.,-,-,.,-,32.2
Cc1ccc(S(=O)(=O)N(C)C)cc1NC(=O)c1cncc(Br)c1,-,-,-,-,-,-
CN(CC(=O)NCc1ccccn1)S(=O)(=O)c1ccc2ccccc2c1,-,-,-,-,-,-
CC(NC(=S)NCCN1CCOCC1)C12CC3CC(CC(C3)C1)C2 (stereo not drawn),-,-,-,-,-,-
SMILES,SRC3 TRFRET art,PPARg SRC-2 ag,PPARg SRC1 recr,SRC1 TRFRET art,TR-FRET SRC-2 ct,PPARg SRC-3 ag
O=C(COc1ccc([N+](=O)[O-])cc1)NC(C(=O)O)C(O)c1cccc([N+](=O)[O-])c1 (stereo not drawn),-,-,-,-,-,-
CS(=O)(=O)N1CCc2cc(NC(=O)c3ccc(Cl)cc3Cl)ccc21,-,-,-,-,-,-
Cc1ccccc1C(=O)N1CCc2cc(-c3nc(NC(=O)Cc4ccc5c(c4)OCO5)sc3C)ccc21,2401,-,-,-,2157,-
CS(=O)(=O)Nc1ccc(C(=O)Nc2ccc(S(=O)(=O)N3CCCC3)cc2)cc1,-,-,-,-,1992,-
N#Cc1c(-c2ccccc2)cc(-c2ccccc2)nc1SCc1nnc(-c2ccccc2)o1,.,-,86,.,-,-
CC(=O)C1=C(C)NC(SCC(=O)c2ccc(-c3ccccc3)cc2)=C(C#N)C1c1cccnc1 (stereo not drawn),.,-,-,.,2094,-
CCCn1c(NC(=O)c2ccc(F)cc2)nc2ccccc21,-,-,-,-,-,-
